# Compound activity from PubChem.
# Glyco luc inh – increase of ERlucT glycosylation luciferase signal, primary screen, N-linked glycosylation inhibitor project, D54 ERlucT cells, luminescence, set 2 | actives 0.23% (n = 360,000) | D54 ERlucT glycosylation luciferase reporter, 24 h; percent of 100 nM tunicamycin response | reporter increase, % at 12.5 µM;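 active means mean luciferase reporter signal, scaled so untreated is 0 and the glycosylation-blocking control 100, at or above a set limit in every replicate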;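 further: luciferase carries N-glycosylation sites so blocking glycosylation raises the light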
# ALR H2O2 inh – inhibitors of human ALR sulfhydryl oxidase, primary screen, biochemical, H2O2 detection, HRP-luminol luminescence, single point; purified ALR, DTT oxidation; actives 3.8% (n = 290,000); FAD-linked sulfhydryl oxidase ALR (Homo sapiens), P55789; inhibition, % (test concentration not listed);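 active means mean replicate inhibition above about 79%, with every replicate also reaching it, limit read from the data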
# Target sequence (P55789 whole entry, looked up): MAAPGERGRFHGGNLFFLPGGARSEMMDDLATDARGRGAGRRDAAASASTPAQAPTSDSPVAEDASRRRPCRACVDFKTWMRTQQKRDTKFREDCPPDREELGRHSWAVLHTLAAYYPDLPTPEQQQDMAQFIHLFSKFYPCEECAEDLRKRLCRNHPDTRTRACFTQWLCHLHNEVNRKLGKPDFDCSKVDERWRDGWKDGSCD
# SUMO Mot1 rescue – yeast Mot1-301 growth rescue at high temperature, primary screen, SUMOylation pathway inhibitor project, S. cerevisiae, ATP luminescence, 38.5C; actives 1% (n = 320,000); S. cerevisiae Mot1-301 growth rescue; percent above DMSO median, 100 means doubled; AID 2716, 2010; growth rescue, % at 18.8 µM;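 active means every valid replicate shows activation above 250% relative to neutral control wells; inactive means the rest, any valid replicate at or below 250%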
# Casp6 inh – human caspase-6 inhibitors, primary screen, biochemical, VEID-R110 fluorescence, single point, set 2; purified caspase-6, Z-VEID-R110 cleavage fluorescence; inhibition, % at 12.5 µM; actives 0.53% (n = 350,000); AID 686996, 2013;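 active means mean inhibition across replicates at least about 35%, with every replicate also reaching that limit, limit read from the data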
# Target sequence (P55212 24-179 limits assumed): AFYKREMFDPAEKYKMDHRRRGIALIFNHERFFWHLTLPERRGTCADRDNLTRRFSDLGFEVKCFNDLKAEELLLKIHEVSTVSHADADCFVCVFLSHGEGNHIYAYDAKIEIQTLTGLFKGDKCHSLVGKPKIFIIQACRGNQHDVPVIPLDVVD
# Target sequence (P55212 194-293 limits assumed): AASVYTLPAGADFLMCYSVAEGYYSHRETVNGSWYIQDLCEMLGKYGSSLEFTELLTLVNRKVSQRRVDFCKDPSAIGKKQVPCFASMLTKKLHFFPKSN
# CDK5 inh – inhibitors of human CDK5/p35 kinase, primary screen, biochemical, single concentration; Recombinant CDK5/p35, ADP-Glo luminescence, 60 min; Cyclin-dependent kinase 5 (Homo sapiens) + Cyclin-dependent kinase 5 activator 1 (Homo …; AID 488839, 2010; inhibition, % at 10 µM; actives 0.01% (n = 330,000);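 active means highest replicate inhibition of at least 50% and at least 75% of replicates reaching 50%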
# NSD2 inh – NSD2 histone methyltransferase inhibitors, primary screen, biochemical, AlphaScreen, single concentration, set 2. NSD2 peptide methylation, 120 min. inhibition, % at 12.5 µM. actives 0.54% (n = 310,000); in the data active means inhibition above about 50%
# Yeast Mot1 SUMO – growth restoration of Mot1-301 yeast on galactose, dose response, SUMO pathway inhibitor project, whole organism, S. cerevisiae, ATP luminescence, cherry-picked samples. growth activity, percent, % at 42 µM. AID 493004, 2010. shares compounds with SUMO Mot1 rescue. S. cerevisiae Mot1-301 galactose growth, 24 h; -100 = growth of slx-deleted rescue strain. 2,300 tested, under 10 active;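 active means Signal drops as the depositor expects, and the fitted half-maximal dose is no more than ten times the top valid tested dose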;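 further: more negative values mean stronger growth rescue toward the control strain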
# A number is an active result; 0 = inactive; - = no result given; + = active, no number. Rows were chosen to be rich in hits. Some 3.9% of all compounds tested hit in one or more screens of this group.
SMILES,Glyco luc inh,ALR H2O2 inh,SUMO Mot1 rescue,Casp6 inh,CDK5 inh,NSD2 inh,Yeast Mot1 SUMO
C[C@@H]1CN([C@@H](C)CO)C(=O)c2cc(NC(=O)c3ccncc3)ccc2O[C@@H]1CN(C)C(=O)Nc1ccc(F)cc1,-,-,-,0,-,-,-
COCC(=O)N[C@@H]1CC[C@H](CC(=O)NCc2ccc(Cl)cc2)O[C@@H]1CO,-,-,-,0,-,-,-
CC(C)NC(=O)N(C)C[C@@H]1OCCCC[C@@H](C)Oc2ccc(NC(=O)Nc3ccc4c(c3)OCO4)cc2C(=O)N([C@@H](C)CO)C[C@H]1C,-,-,-,0,-,-,-
COc1cc2nc(CSc3ncn[nH]3)[nH]c(=O)c2cc1OC,0,0,556,0,0,0,0
S=C(NCCc1ccccc1)Nc1ccccc1Cl,0,0,530,-,0,0,0
COc1ccc(C(CC(=O)NCc2ccccc2)Sc2n[nH]c(-c3ccccc3)n2)cc1 (configuration not stated),0,0,0,0,0,0,-
O=C(O)c1ccc(/C=N/NC(=O)c2cc(-c3ccc4c5c(cccc35)CC4)n[nH]2)cc1,0,0,+,0,0,0,0
C[C@@H]1CN([C@H](C)CO)C(=O)c2cc(NC(=O)Nc3ccc(C(F)(F)F)cc3)ccc2O[C@@H](C)CCCCO[C@@H]1CN(C)C(=O)Cc1ccccc1,-,-,-,0,-,-,-
CN1C(=O)c2cc(NC(=O)Nc3ccc(F)cc3)ccc2OC[C@H]2O[C@H](CC(=O)NC3CCC3)CC[C@@H]21,-,-,-,0,-,-,-
CC(=O)c1c(N)[nH]c(-c2ccccc2)nc1=S,0,0,886.3,-,0,0,0
Cc1ccc(S(=O)(=O)Nc2ccc3c(c2)C(=O)N([C@@H](C)CO)C[C@@H](C)[C@H](CN(C)C(=O)Nc2ccc(C(F)(F)F)cc2)O3)cc1,-,-,-,0,-,-,-
CCOc1cc(/C=C2\NC(=O)NC2=O)ccc1OC(C)C(=O)O (configuration not stated),0,0,513.8,0,0,0,0
O=C(Cn1cnc2ccccc2c1=O)N1CCOCC1,0,-,0,-,0,0,-
C=C(C)C(=O)OC1(C(F)(F)F)Oc2cc(C)ccc2NC1=O (configuration not stated),0,97.7,363.2,-,0,0,0
O=C(C1CCOCC1)N1C[C@@H]2[C@H](c3ccccc31)[C@@H](CO)N2Cc1ccc(Cl)cc1,-,-,-,0,-,-,-
CCC1SC2=NC(C)=C(C(=O)OCCOC)C(c3ccc(C(=O)OC)cc3)N2C1=O (configuration not stated),0,0,831.9,-,0,0,0
COc1ccc(NC(=O)C2CCN(c3cc(C)nc(-c4ccccc4)n3)CC2)cc1,0,0,+,-,0,0,0
CC(=O)Cn1c(=O)oc2ccccc21,0,-,0,0,0,0,-
Cc1cc(C(=O)N/N=C/c2sccc2C)no1,0,0,0,-,0,0,-
Nc1ccc(Oc2ccccc2-c2ccccc2)cc1,0,99,446,0,0,-,0
CCOC(=O)C1CC(c2ccccc2)=NNC1=O (configuration not stated),0,0,504,0,0,0,0
CN1C(=O)c2cc(NC(=O)c3ccccc3F)ccc2OC[C@@H]2O[C@H](CC(=O)NCc3ccc4c(c3)OCO4)CC[C@H]21,-,-,-,0,-,-,-
COc1ccc(NC(=O)CN2CCN(c3nc(-c4cccc(OC)c4)cs3)CC2)cc1,0,99,0,-,0,-,-
O=C1NC(=O)C(Nc2cccc3ccccc23)S1 (configuration not stated),0,0,0,-,0,0,-
O=C(CCc1ccccc1)NNC(=S)Nc1ccc(F)cc1,0,0,376.9,0,0,0,0
SMILES,Glyco luc inh,ALR H2O2 inh,SUMO Mot1 rescue,Casp6 inh,CDK5 inh,NSD2 inh,Yeast Mot1 SUMO
Cc1ccc(NC(=O)c2cc(S(=O)(=O)N3CCCCC3)ccc2N2CCOCC2)cc1S(=O)(=O)N(C)C,0,-,-,0,0,0,-
O=C(O)/C=C/c1cccnc1,0,0,399,0,0,0,0
COc1ccc(-c2nc(NC(=O)CCNC(=O)c3ccco3)sc2C)cc1,0,0,368.0,0,0,0,0
CC(C)(C)NC(=O)CC1C(=O)NCCN1Cc1c(F)cccc1Cl (configuration not stated),0,0,836,0,0,0,0
O=C(CC(c1ccccc1)c1ccccc1O)NCCN1CCOCC1 (configuration not stated),0,0,428.3,-,0,-,0
COc1ccc(NC(=O)Nc2ccc3c(c2)[C@H]2C[C@@H](CC(=O)O)O[C@@H](CO)[C@H]2O3)cc1,-,-,-,0,-,-,-
Nc1ccc(C(=O)N/N=C/c2cn(Cc3ccccc3)c3ccccc23)cc1,0,0,0,0,0,0,-
COc1ccc(NC(=O)Nc2ccc(OC)cc2)cc1,0,0,391,-,0,0,0
CCCCn1nnnc1-c1nc2ccccc2[nH]c1=O,-,-,-,0,-,-,-
CCN(CC)C(=O)C1CCCN(c2ccc([N+](=O)[O-])cc2/C=N/NC(=O)c2cccc(Br)c2)C1 (configuration not stated),0,0,648,-,0,0,0
CCCC#Cc1ccc([C@H]2[C@@H](CO)N3C(=O)CN(S(=O)(=O)Cc4ccccc4)C[C@@H]23)cc1,-,-,-,0,-,-,-
O=C(NCCCN1CCN(c2cccc(Cl)c2)CC1)C1(S(=O)(=O)c2ccc(Cl)cc2)CC1,0,-,0,-,0,-,-
COC(=O)C1CN(C(=O)C(C)Oc2ccc(F)cc2)c2ccccc2O1 (configuration not stated),0,0,748.4,0,0,0,0
O=C(c1cccc(Br)c1)N1CCCc2ccccc21,0,0,0,0,0,0,-
CCCN1C(=O)c2ccc(C(=O)Nc3nccs3)cc2C1=O,0,0,543.7,0,0,0,0
CC(=O)Nc1ccccc1C(=O)C(=O)Nc1ccc(C(=O)NCC2CCCO2)cc1 (configuration not stated),0,0,917,0,0,0,0
O=C(c1ccccn1)N1C[C@H]2[C@@H](c3ccccc31)[C@@H](CO)N2C(=O)Nc1ccccc1F,-,-,-,0,-,-,-
Cc1cc(C)n(-c2ccc(C(=O)C(C#N)c3nc4ccccc4n3C)cc2)n1 (configuration not stated),0,0,775,-,0,0,0
C[C@H](CO)N1C[C@H](C)[C@H](CN(C)S(=O)(=O)c2ccc(F)cc2)Oc2ccc(NC(=O)c3ccncc3)cc2C1=O,-,-,-,0,-,-,-
